Assay results from PubChem BioAssay (NCATS).
Inconclusive results are not listed. Activity calls are given as the source filed them. Calls follow the shape of the dose curve; as a rule, active = well fitted curve in the direction sought with a large enough effect; inconclusive = small, poorly fitted or top-dose-only effect, or another doubt; inactive = no such curve, though single readings can be large; an effect the other way counts as inactive or inconclusive.

Key:
NIH3T3 = experiment: qHTS assay to identify novel small-molecules to repurpose for Merkel cell carcinoma treatment (AID 1296009); settings: MCC and control cell lines, CellTiter-Glo viability, 72 h; at 44.8 µM (top of the series) unless noted; also: nearly all actives have a fitted effect of over 60% in size
Procedure, shortened: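 CellTiter-Glo luminescence after 72 hr compound exposure at 37 degree celsius gave cell viability. Libraries NPC and MIPE were run as 8- and 11-point dose responses; RLUs normalized to DMSO (negative) and no-cell (cytotoxicity) controls.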

C33A = experiment: Primary qHTS to identify gynecologic anti-cancer compounds using libraries of approved drugs and bioactive compounds (AID 1345084); settings: Gynecologic cancer cell panel viability, ATPlite luminescence, 48 h; series mostly up to 57.5 µM; also: % is scaled to controls: 0 for no effect and ±100 for the full control effect; nearly all actives have a fitted effect of over 55% in size
Procedure, shortened: (§1)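 Five-concentration response, 48 h; readout is ATP-driven luciferase luminescence.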

CAOV3 = experiment: as above; settings: Gynecologic cancer cell panel viability, ATPlite luminescence, 48 h; series mostly up to 57.5 µM
Procedure, shortened: as §1

CASKI = experiment: as above; settings: Gynecologic cancer cell panel viability, ATPlite luminescence, 48 h; series mostly up to 57.5 µM
Procedure, shortened: as §1

Es-2 = experiment: as above; settings: Gynecologic cancer cell panel viability, ATPlite luminescence, 48 h; series mostly up to 57.5 µM
Procedure, shortened: as §1

HeLa = experiment: as above; settings: Gynecologic cancer cell panel viability, ATPlite luminescence, 48 h; series mostly up to 57.5 µM
Procedure, shortened: as §1

Hek293T = experiment: as above; settings: Gynecologic cancer cell panel viability, ATPlite luminescence, 48 h, control line for the selectivity index; series mostly up to 57.5 µM
Procedure, shortened: as §1

JEG-3 = experiment: as above; settings: Gynecologic cancer cell panel viability, ATPlite luminescence, 48 h; series mostly up to 57.5 µM
Procedure, shortened: as §1

OV90 = experiment: as above; settings: Gynecologic cancer cell panel viability, ATPlite luminescence, 48 h; series mostly up to 57.5 µM
Procedure, shortened: as §1

PA-1 = experiment: as above; settings: Gynecologic cancer cell panel viability, ATPlite luminescence, 48 h; series mostly up to 57.5 µM
Procedure, shortened: as §1

SKOV3 = experiment: as above; settings: Gynecologic cancer cell panel viability, ATPlite luminescence, 48 h; series mostly up to 57.5 µM
Procedure, shortened: as §1

Tov-21-G = experiment: as above; settings: Gynecologic cancer cell panel viability, ATPlite luminescence, 48 h; series mostly up to 57.5 µM
Procedure, shortened: as §1

Tov112D = experiment: as above; settings: Gynecologic cancer cell panel viability, ATPlite luminescence, 48 h; series mostly up to 57.5 µM
Procedure, shortened: as §1

COc1cc([C@H]2OC[C@@H]3[C@@H](c4ccc(O[C@@H]5O[C@H](CO)[C@@H](O)[C@H](O)[C@H]5O)c(OC)c4)OC[C@]23O)ccc1O
inactive: outcome (NIH3T3) inactive [at 17.4 µM] | Potency (C33A) | Potency (CAOV3) | Potency (CASKI) | Potency (Es-2) | Potency (HeLa) | Potency (Hek293T) | Potency (JEG-3) | Potency (OV90) | Potency (PA-1) | Potency (SKOV3) | Potency (Tov-21-G) | Potency (Tov112D)

CC1(CO)CC2C(O)C(=O)C3(CO)CC3(C)C2C1 (configuration not stated)
inactive: outcome (NIH3T3) | Potency (C33A) | Potency (CAOV3) | Potency (CASKI) | Potency (Es-2) | Potency (HeLa) | Potency (Hek293T) | Potency (JEG-3) | Potency (OV90) | Potency (PA-1) | Potency (SKOV3) | Potency (Tov-21-G) | Potency (Tov112D)

CO[C@@H](Cc1ccc(OCCc2nc(-c3ccccc3)oc2C)c2ccsc12)C(=O)O
inactive: outcome (NIH3T3) | Potency (C33A) | Potency (CAOV3) | Potency (CASKI) | Potency (Es-2) | Potency (HeLa) | Potency (Hek293T) | Potency (JEG-3) | Potency (OV90) | Potency (PA-1) | Potency (SKOV3) | Potency (Tov-21-G) | Potency (Tov112D)

CC1CCC2C(C)(C)C(O)CCC2(C)C12Cc1c(O)cc3c(c1O2)C(N)=NC3 (configuration not stated)
inactive: outcome (NIH3T3) | Potency (C33A) | Potency (CAOV3) | Potency (CASKI) | Potency (Es-2) | Potency (HeLa) | Potency (Hek293T) | Potency (JEG-3) | Potency (OV90) | Potency (PA-1) | Potency (SKOV3) | Potency (Tov-21-G) | Potency (Tov112D)

CC12CC34C=CC(=O)C(C)(CCC(=O)O)C3C(CC1C4)O2 (configuration not stated)
inactive: outcome (NIH3T3) | Potency (C33A) | Potency (CAOV3) | Potency (CASKI) | Potency (Es-2) | Potency (HeLa) | Potency (Hek293T) | Potency (JEG-3) | Potency (OV90) | Potency (PA-1) | Potency (SKOV3) | Potency (Tov-21-G) | Potency (Tov112D)

OC[C@H]1O[C@@H](Oc2ccc(O)c3cccc(O)c23)[C@H](O)[C@@H](O)[C@@H]1O
inactive: outcome (NIH3T3) | Potency (C33A) | Potency (CAOV3) | Potency (CASKI) | Potency (Es-2) | Potency (HeLa) | Potency (Hek293T) | Potency (JEG-3) | Potency (OV90) | Potency (PA-1) | Potency (SKOV3) | Potency (Tov-21-G) | Potency (Tov112D)

CC1=CC[C@]2(C(=O)O[C@@H]3O[C@H](CO[C@@H]4O[C@H](CO)[C@@H](O[C@@H]5O[C@@H](C)[C@H](O)[C@@H](O)[C@H]5O)[C@H](O)[C@H]4O)[C@@H](O)[C@H](O)[C@H]3O)CC[C@]3(C)C(CCC4[C@@]5(C)C[C@@H](O)[C@H](O)[C@@](C)(CO)C5CC[C@]43C)C2C1C (some centres not stated)
inactive: outcome (NIH3T3) inactive [at 9.27 µM] | activity change, negative = cytotoxicity (C33A) 6.24% [at 11.6 µM] | activity change, negative = cytotoxicity (CAOV3) 6.14% [at 11.6 µM] | activity change, negative = cytotoxicity (CASKI) 4.37% [at 11.6 µM] | activity change, negative = cytotoxicity (Es-2) 6.73% [at 11.6 µM] | activity change, negative = cytotoxicity (HeLa) 3.93% [at 11.6 µM] | activity change, negative = cytotoxicity (Hek293T) -4.38% [at 11.6 µM] | activity change, negative = cytotoxicity (JEG-3) -1.63% [at 11.6 µM] | activity change, negative = cytotoxicity (OV90) 6.64% [at 11.6 µM] | activity change, negative = cytotoxicity (PA-1) 10.1% [at 11.6 µM] | activity change, negative = cytotoxicity (SKOV3) -2.91% [at 11.6 µM] | activity change, negative = cytotoxicity (Tov-21-G) 4.72% [at 11.6 µM] | activity change, negative = cytotoxicity (Tov112D) -1.58% [at 11.6 µM]

CC(=O)O[C@@H]1C[C@]2(C)[C@@]3(CCC4[C@@]5(C)CC[C@H](O[C@@H]6O[C@H](C(=O)O)[C@@H](O)[C@H](O[C@@H]7O[C@H](CO)[C@H](O)[C@H](O)[C@H]7O[C@@H]7O[C@@H](C)[C@H](O)[C@@H](O)[C@H]7O[C@@H]7OC[C@](O)(CO)[C@H]7O)[C@H]6O[C@@H]6O[C@H](CO)[C@H](O)[C@H](O)[C@H]6O)C(C)(C)C5CC[C@]42C)O[C@@H](O)[C@]12C3CC(C)(C)[C@@H](OC(=O)/C=C/c1ccc(O)c(O)c1)[C@@H]2OC(=O)/C=C/c1ccccc1 (some centres not stated)
inactive: outcome (NIH3T3) inactive [at 9.27 µM] | activity change, negative = cytotoxicity (C33A) 8.85% [at 6.55 µM] | activity change, negative = cytotoxicity (CAOV3) 0.993% [at 6.55 µM] | activity change, negative = cytotoxicity (CASKI) 8% [at 6.55 µM] | activity change, negative = cytotoxicity (Es-2) -3.99% [at 6.55 µM] | activity change, negative = cytotoxicity (HeLa) 2.04% [at 6.55 µM] | activity change, negative = cytotoxicity (Hek293T) 0.066% [at 6.55 µM] | activity change, negative = cytotoxicity (JEG-3) -2.17% [at 6.55 µM] | activity change, negative = cytotoxicity (OV90) -7.75% [at 6.55 µM] | activity change, negative = cytotoxicity (PA-1) 24% [at 6.55 µM] | activity change, negative = cytotoxicity (SKOV3) 3.32% [at 6.55 µM] | activity change, negative = cytotoxicity (Tov-21-G) 17% [at 6.55 µM] | activity change, negative = cytotoxicity (Tov112D) 6.15% [at 6.55 µM]

C=CC1C(O[C@@H]2O[C@H](CO)[C@@H](O)[C@H](O)[C@H]2O)OC=C(C(=O)OC)C1Cc1nccc2c1[nH]c1ccccc12 (some centres not stated)
inactive: outcome (NIH3T3) inactive [at 17.4 µM] | Potency (C33A) | Potency (CAOV3) | Potency (CASKI) | Potency (Es-2) | Potency (HeLa) | Potency (Hek293T) | Potency (JEG-3) | Potency (OV90) | Potency (PA-1) | Potency (SKOV3) | Potency (Tov-21-G) | Potency (Tov112D)

O=C1NCc2nc3ccccc3c(=O)n2C1Cc1c[nH]c2ccccc12 (configuration not stated)
inactive: outcome (NIH3T3) | Potency (C33A) | Potency (CAOV3) | Potency (CASKI) | Potency (Es-2) | Potency (HeLa) | Potency (Hek293T) | Potency (JEG-3) | Potency (OV90) | Potency (PA-1) | Potency (SKOV3) | Potency (Tov-21-G) | Potency (Tov112D)

CC1=CC(=O)CC(C)(C)C1CCC(C)OC1OC(COC(=O)c2cc(O)c(O)c(O)c2)C(O)C(O)C1O (configuration not stated)
inactive: outcome (NIH3T3) inactive [at 17.4 µM] | Potency (C33A) | Potency (CAOV3) | Potency (CASKI) | Potency (Es-2) | Potency (HeLa) | Potency (Hek293T) | Potency (JEG-3) | Potency (OV90) | Potency (PA-1) | Potency (SKOV3) | Potency (Tov-21-G) | Potency (Tov112D)

C/C=C/C1=CC2=CC(=O)C(C)(O)C(OC(=O)c3c(C)cc(O)cc3O)C2CO1 (configuration not stated)
inactive: outcome (NIH3T3) | Potency (C33A) | Potency (CAOV3) | Potency (CASKI) | Potency (Es-2) | Potency (HeLa) | Potency (Hek293T) | Potency (JEG-3) | Potency (OV90) | Potency (PA-1) | Potency (SKOV3) | Potency (Tov-21-G) | Potency (Tov112D)

C[C@@H]1O[C@@H](O[C@@H]2[C@@H](O)[C@@H](O)[C@H](O[C@@H]3[C@@H](O)[C@@H](O[C@]4(CO)O[C@H](CO)[C@@H](O)[C@@H]4OC(=O)/C=C/c4ccc(O)cc4)O[C@H](CO)[C@H]3OC(=O)/C=C/c3ccc(O)cc3)O[C@H]2C)[C@H](O)[C@H](O)[C@H]1O
inactive: outcome (NIH3T3) inactive [at 9.27 µM] | activity change, negative = cytotoxicity (C33A) 0.544% [at 11.6 µM] | activity change, negative = cytotoxicity (CAOV3) 16.9% [at 11.6 µM] | activity change, negative = cytotoxicity (CASKI) -0.379% [at 11.6 µM] | activity change, negative = cytotoxicity (Es-2) 1.92% [at 11.6 µM] | activity change, negative = cytotoxicity (HeLa) 11% [at 11.6 µM] | activity change, negative = cytotoxicity (Hek293T) 1.13% [at 11.6 µM] | activity change, negative = cytotoxicity (JEG-3) -6.75% [at 11.6 µM] | activity change, negative = cytotoxicity (OV90) 7.74% [at 11.6 µM] | activity change, negative = cytotoxicity (PA-1) -5.64% [at 11.6 µM] | activity change, negative = cytotoxicity (SKOV3) -21.8% [at 11.6 µM] | activity change, negative = cytotoxicity (Tov-21-G) -2.88% [at 11.6 µM] | activity change, negative = cytotoxicity (Tov112D) -1.04% [at 11.6 µM]

COc1cc(C2c3cc(O)c(OC)cc3CC(CO)C2CO)ccc1O (configuration not stated)
inactive: outcome (NIH3T3) | Potency (C33A) | Potency (CAOV3) | Potency (CASKI) | Potency (Es-2) | Potency (HeLa) | Potency (Hek293T) | Potency (JEG-3) | Potency (OV90) | Potency (PA-1) | Potency (SKOV3) | Potency (Tov-21-G) | Potency (Tov112D)
